Reference: PubChem BioAssay (Tox21)
Results filed as inconclusive are left out. Where a call stands in place of a potency, no number is given. The source made the active and inactive calls. The call rests on the fitted dose curve.

Test: qHTS assay to identify small molecule agonists of the progesterone receptor (PR) signaling pathway - cell viability counter screen (AID 1346799); further: nearly all actives have a fitted effect of over 45% in size
Conditions: PR-UAS-bla HEK293T viability, CellTiter-Glo luminescence, 16 h; series mostly up to 92.4 µM
Text: National Center for Advancing Translational Sciences [NCATS]
NIH Chemical Genomics Center [NCGC]
U.S. Environmental Protection Agency [EPA]
National Institutes of Environmental Health Sciences [NIEHS]
National Toxicology Program [NTP]
U.S. Food and Drug Administration [FDA]
Progesterone receptor (PR), a nuclear hormone receptor, plays an important role in development, metabolic homeostasis and reproduction. It is activated by the steroid hormone progesterone. Endocrine disrupting chemicals (EDCs) and their interactions with steroid hormone receptors like PR causes disruption of normal endocrine function. To identify the compounds that stimulate PR signaling, a PR-UAS-bla GripTite cell line i.e. PR-UAS-bla HEK293T (Invitrogen, Carlsbad, CA, USA) containing a beta-lactamase reporter gene under the control of an UAS response element was used to screen Tox21 10K compound library. The cytotoxicity of the Tox21 compound library against the PR-bla cell line was tested in parallel by measuring the cell viability using CellTiter-Glo assay in the same wells.
Tox21 Assay Protocol Summary:
PR-UAS-bla HEK293T cells were dispensed at 3,000 cells/5 uL of assay medium containing 2% charcoal stripped FBS per well into black wall/clear-bottom 1536-well plates using a Multidrop Combi (ThermoFisher Scientific, Waltham, MA) dispenser. After the assay plates were incubated at a 37C and 5% CO2 for 6 hr, 23 nL of compounds dissolved in DMSO, positive controls or DMSO only was transferred to the assay plate by a Pintool station (Kalypsys, San Diego, CA). The plates were incubated at 37C and 5% CO2 for 16 hr. Then 1 uL of LiveBLAzer B/G FRET substrate was added using a Flying Reagent Dispenser (FRD, Aurora Discovery, San Diego, CA), the plates were incubated at room temperature for 2 hours, and fluorescence intensity was measured by an Envision plate reader (PerkinElmer, Shelton, CT). For cell viability readout that measures cytotoxicity, 4 uL/well of CellTiter-Glo reagent was added into the assay plates using a FRD. After 30 min incubation at room temperature, the luminescence intensity in the plates was measured using a ViewLux (PerkinElmer) plate reader.

| Structure (SMILES) | Potency | activity change, negative = cytotoxicity |
| --- | --- | --- |
| CC(C)(C)OC(=O)c1cccc(N)c1 | inactive | – |
| CCNS(=O)(=O)c1ccc(C)cc1 | inactive | – |
| Nc1ccccn1 | inactive | – |
| c1ccc(Cc2ccccc2)cc1 | inactive | – |
| O=C(c1ccccc1)C1(O)CCCCC1 | inactive | – |
| Nc1ccn([C@@H]2O[C@H](CO)[C@@H](O)[C@@H]2O)c(=O)n1 | inactive | – |
| CCCO[Si](OCCC)(OCCC)OCCC | inactive | – |
| CC1OC1C1CCC2(C)OC2C1 (stereo not given) | inactive | – |
| Clc1cc(Cl)cc(Cl)c1 | inactive | – |
| CC(C)COC(=O)c1ccc(N)cc1 | inactive | – |
| CCCCOC(=O)CCC(C)=O | inactive | – |
| C[N+]1(C)CCCC(OC(=O)C(O)(c2ccccc2)c2ccccc2)C1 (stereo not given) | inactive | – |
| CN(C)CCCCCCN(C)C | inactive | – |
| O=S(=O)(O)c1cccc(S(=O)(=O)O)c1 | inactive | – |
| O=[N+]([O-])c1ccc(/C=N\O)o1 | inactive | – |
| C=C(C)C(=O)OCC(O)CO (stereo not given) | inactive | – |
| CCOc1c(N2CCOCC2)cnn(C)c1=O | inactive | – |
| CC1CCC(CO)CC1 (stereo not given) | inactive | – |
| Clc1cc(Cl)c(Cl)nc1Cl | inactive | – |
| CCCCS(=O)(=O)N[C@@H](Cc1ccc(OCCCCC2CCNCC2)cc1)C(=O)O | inactive | – |

| Structure (SMILES) | Potency | activity change, negative = cytotoxicity |
| --- | --- | --- |
| CCCCCCCC1CCCC1=O (stereo not given) | inactive | – |
| O=C(O)c1cn(C2CC2)c2cc(N3CCNCC3)c(F)cc2c1=O | inactive | – |
| C=CCOCC(O)CO (stereo not given) | inactive | – |
| O=C(CO)[C@@H](O)[C@H](O)[C@@H](O)CO | inactive | – |
| COc1ccc2cc1Oc1cc3c(cc1OC)CC[N+](C)(C)[C@H]3Cc1ccc(cc1)Oc1c(OC)c(OC)cc3c1[C@@H](C2)[N+](C)(C)CC3 | inactive | – |
| CCCCCCC1CCC(=O)O1 (stereo not given) | inactive | – |
| O=[N+]([O-])c1cncn1CCN1CCOCC1 | inactive | – |
| O=C(O)CCSCCC(=O)O | inactive | – |
| Nc1ccn([C@@H]2O[C@H](CO)[C@@H](O)C2(F)F)c(=O)n1 | inactive | – |
| CC[N+](CC)(CC)CCOc1cccc(OCC[N+](CC)(CC)CC)c1OCC[N+](CC)(CC)CC | inactive | – |
| COCCOCC(OC)OC | inactive | – |
| NC(=O)Cc1cccc2ccccc12 | inactive | – |
| C=C(C)C(=O)OCC1CCCO1 (stereo not given) | inactive | – |
| CCO[Si](OCC)(OCC)c1ccccc1 | inactive | – |
| CCCCOCCOC(=O)COc1cc(Cl)c(Cl)cc1Cl | inactive | – |
| CCCCCCC#CC(=O)OC | inactive | – |
| CC(C)C[C@@H](N)C(=O)O | – | -1.58% [at 19 µM] (inactive) |
| CC1=C(C/C=C(\C)CCC[C@H](C)CCC[C@H](C)CCCC(C)C)C(=O)c2ccccc2C1=O | inactive | – |
| CC(N)C12CC3CC(CC(C3)C1)C2 (stereo not given) | inactive | – |
| CC(CC=O)CC(C)(C)C (stereo not given) | inactive | – |
